Results filed as inconclusive are left out. Where a call stands in place of a potency, no number is given. Values without a mark were called inactive. Calls of active or inactive are those of the source. Calls follow the shape of the dose curve; as a rule, active = well fitted curve in the direction sought with a large enough effect; inconclusive = small, poorly fitted or top-dose-only effect, or another doubt; inactive = no such curve, though single readings can be large; an effect the other way counts as inactive or inconclusive.
Experiments:
[1] = molecular target: Rap guanine nucleotide exchange factor 3 (Homo sapiens) (UniProt O95398); test: Confirmatory qHTS for antagonist of cAMP-regulated guanine nucleotide exchange factor 3 (EPAC1) (AID 1645880); conditions: EPAC1 Rap1B-BODIPY-GDP exchange, fluorescence; activity, negative = inhibition: at 115 µM (top of the series); also: nearly all actives have a fitted effect of over 55% in size; also: potency is read from the fitted curve at half-maximal effect
Rap guanine nucleotide exchange factor 3 (Homo sapiens), sequence (O95398 whole entry, looked up): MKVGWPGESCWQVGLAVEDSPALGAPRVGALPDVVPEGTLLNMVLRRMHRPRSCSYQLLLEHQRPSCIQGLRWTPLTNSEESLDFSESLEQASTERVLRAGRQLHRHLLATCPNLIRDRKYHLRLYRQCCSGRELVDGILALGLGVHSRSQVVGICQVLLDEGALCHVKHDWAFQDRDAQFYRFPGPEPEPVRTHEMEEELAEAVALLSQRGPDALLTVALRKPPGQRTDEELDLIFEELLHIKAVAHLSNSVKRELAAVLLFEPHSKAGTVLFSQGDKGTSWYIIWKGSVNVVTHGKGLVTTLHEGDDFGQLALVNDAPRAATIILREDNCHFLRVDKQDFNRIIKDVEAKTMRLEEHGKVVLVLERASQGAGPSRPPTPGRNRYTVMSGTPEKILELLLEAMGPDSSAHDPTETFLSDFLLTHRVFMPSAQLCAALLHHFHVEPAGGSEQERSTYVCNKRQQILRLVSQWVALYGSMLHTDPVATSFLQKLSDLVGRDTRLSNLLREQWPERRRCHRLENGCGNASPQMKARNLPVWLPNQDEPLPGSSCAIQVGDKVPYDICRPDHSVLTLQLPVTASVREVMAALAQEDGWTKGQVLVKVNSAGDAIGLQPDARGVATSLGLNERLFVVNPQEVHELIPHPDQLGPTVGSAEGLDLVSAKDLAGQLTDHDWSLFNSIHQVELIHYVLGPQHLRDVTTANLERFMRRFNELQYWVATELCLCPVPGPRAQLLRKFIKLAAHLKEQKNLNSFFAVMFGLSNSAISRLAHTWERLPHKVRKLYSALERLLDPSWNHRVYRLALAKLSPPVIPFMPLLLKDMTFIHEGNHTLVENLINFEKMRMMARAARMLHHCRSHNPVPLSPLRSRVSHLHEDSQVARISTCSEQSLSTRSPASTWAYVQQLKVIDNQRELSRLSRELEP
Summary of the method: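 Nucleotide exchange uses 100 nM EPAC1, 250 nM RAP1B-BODIPY-GDP and 50 uM GDP, with compounds in a concentration-titration series. After 5 min at room temperature, fluorescence (480 nm ex/540 nm em) is read every 5 min for 30 min. Data are normalized to control ATA and DMSO.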

[2] = molecular target: Rap guanine nucleotide exchange factor 3 (Homo sapiens) (UniProt O95398); test: Confirmatory qHTS for agonist of cAMP-regulated guanine nucleotide exchange factor 3 (EPAC1) (AID 1645881);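 also: EPAC1 catalysed release of BODIPY-GDP from Rap1B seen as fluorescence loss; nearly all actives have a fitted effect of over 75% in size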
[3] = molecular target: Rap guanine nucleotide exchange factor 4 (Homo sapiens) (UniProt Q8WZA2); test: Confirmatory qHTS for agonist of cAMP-regulated guanine nucleotide exchange factor 4 (EPAC2) (AID 1645884);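 also: nucleotide exchange releases bodipy-GDP from Rap1 and this lowers its fluorescence; nearly all actives have a fitted effect of over 65% in size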
Rap guanine nucleotide exchange factor 4 (Homo sapiens), sequence (Q8WZA2 whole entry, looked up): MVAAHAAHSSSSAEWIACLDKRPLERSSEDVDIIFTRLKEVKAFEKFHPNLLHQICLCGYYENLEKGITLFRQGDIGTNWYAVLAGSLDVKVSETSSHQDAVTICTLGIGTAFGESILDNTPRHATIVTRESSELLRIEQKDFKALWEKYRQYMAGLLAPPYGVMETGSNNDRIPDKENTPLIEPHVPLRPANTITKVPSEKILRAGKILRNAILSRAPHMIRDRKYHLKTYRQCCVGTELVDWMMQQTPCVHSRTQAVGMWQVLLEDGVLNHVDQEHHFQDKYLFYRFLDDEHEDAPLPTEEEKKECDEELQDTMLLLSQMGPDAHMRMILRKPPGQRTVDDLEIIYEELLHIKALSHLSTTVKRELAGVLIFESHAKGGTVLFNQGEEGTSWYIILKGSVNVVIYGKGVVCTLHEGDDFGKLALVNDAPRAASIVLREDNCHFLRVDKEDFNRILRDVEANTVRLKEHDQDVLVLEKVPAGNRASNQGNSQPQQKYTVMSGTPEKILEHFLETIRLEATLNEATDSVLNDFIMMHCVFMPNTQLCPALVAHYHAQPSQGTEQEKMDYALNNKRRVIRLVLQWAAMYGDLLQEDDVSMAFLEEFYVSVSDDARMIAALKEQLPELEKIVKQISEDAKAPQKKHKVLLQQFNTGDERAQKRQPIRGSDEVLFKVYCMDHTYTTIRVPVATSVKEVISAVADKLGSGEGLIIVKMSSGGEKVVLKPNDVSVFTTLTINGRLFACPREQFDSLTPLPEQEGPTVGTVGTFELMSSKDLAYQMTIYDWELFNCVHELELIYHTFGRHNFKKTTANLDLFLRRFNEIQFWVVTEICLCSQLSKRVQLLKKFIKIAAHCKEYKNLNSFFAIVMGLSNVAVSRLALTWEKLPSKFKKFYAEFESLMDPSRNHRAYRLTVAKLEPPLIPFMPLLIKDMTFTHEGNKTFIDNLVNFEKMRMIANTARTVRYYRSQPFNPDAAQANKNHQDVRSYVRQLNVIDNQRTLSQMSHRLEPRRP

[4] = molecular target: Rap guanine nucleotide exchange factor 4 (Homo sapiens) (UniProt Q8WZA2); test: Confirmatory qHTS for antagonist of cAMP-regulated guanine nucleotide exchange factor 4 (EPAC2) (AID 1645885); also: nearly all actives have a fitted effect of over 25% in size; also: potency is read from the fitted curve at half-maximal effect
[5] = molecular target: Rap guanine nucleotide exchange factor 3 (Homo sapiens) (UniProt O95398); test: Counterscreen qHTS for antagonist of cAMP-regulated guanine nucleotide exchange factor 3 (EPAC1) (AID 1645888);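 also: fluorescence loss as bound BODIPY-GDP is released from Rap1B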
Summary of the method: (§1)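 Rap1B-BODIPY-GDP 250 nM + GDP 50 uM; cpds 7-pt, final 9.74 nM–152 uM (activator mode) or from 7.32 nM upwards (inhibitor mode); RT; FI 480/540 nm at 5 and 30 min, then ± cAMP, reread.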

[6] = molecular target: Rap guanine nucleotide exchange factor 3 (Homo sapiens) (UniProt O95398); test: Counterscreen qHTS for agonist of cAMP-regulated guanine nucleotide exchange factor 3 (EPAC1) (AID 1645889); also: nearly all actives have a fitted effect of over 40% in size; also: potency is read from the fitted curve at half-maximal effect
Summary of the method: as §1

SMILES | Potency [1] | Potency [2] | Potency [3] | Potency [4] | Potency [5] | Potency [6] | activation [3] | activity change, negative = inhibition [5] | activation [6] | outcome [4]
CC1=NOC(=O)/C1=C\c1ccc(-c2ccccc2Br)o1 | 21.3 µM (active) | inactive | inactive | inactive | inactive | inactive | – | – | – | –
Cc1[nH]n(-c2ccccc2)c(=O)c1C(c1ccc(C(=O)O)cc1)c1c(C)[nH]n(-c2ccccc2)c1=O | inactive | inactive | inactive | inactive | inactive | 1.78 µM (active) | – | – | – | –
COc1ccc(/C(N)=N/OC(=O)c2ccc(C)c([N+](=O)[O-])c2)cc1 | inactive | inactive | – | inactive | – | – | 8.03% [at 17.1 µM, percent relative to cAMP agonist control] | 4.78% [at 30.8 µM] | 16.7% [at 30.8 µM] | –
O=C1/C(=C\c2ccc(O)c(O)c2)C(c2ccccc2)=NN1c1ccccc1 | 16.9 µM (active) | inactive | inactive | inactive | inactive | inactive | – | – | – | –
O=C(NC1CCC(O)CC1)c1ccc(S(=O)(=O)NCc2ccco2)cc1 (stereo not given) | inactive | inactive | inactive | inactive | inactive | inactive | – | – | – | –
O=C(O)CSc1cc(C(=O)c2ccccc2O)cn2c(=O)c3c(-c4ccccc4)csc3nc12 | inactive | inactive | – | inactive | – | – | -8.3% [at 17.1 µM, percent relative to cAMP agonist control] | -7.65% [at 30.8 µM] | 17.9% [at 30.8 µM] | –
COc1cc(NC(=O)CCc2c(C)nc3c4c(C)cc(C)nc4nn3c2C)cc(OC)c1 | inactive | inactive | inactive | inactive | inactive | inactive | – | – | – | –
Cn1cc(C(=O)C(=O)N2CCCCC2)c2ccccc21 | inactive | inactive | inactive | inactive | inactive | inactive | – | – | – | –
CCCCn1c(N)c(N(CCOC)C(=O)c2cccc(S(=O)(=O)N(C)c3ccc(C)cc3)c2)c(=O)[nH]c1=O | inactive | inactive | – | inactive | – | – | -4.77% [at 17.1 µM, percent relative to cAMP agonist control] | 3.57% [at 30.8 µM] | 14.6% [at 30.8 µM] | –
COc1ccc(C)cc1-n1c(-c2ccc(Cl)cc2)cc2c1CC(C)(C)CC2=O | inactive | inactive | inactive | – | inactive | inactive | – | – | – | inactive [at 12.7 µM]
COC(=O)[C@H](CC(C)C)NC(=O)CC[C@H]1O[C@@H](n2ccc(=O)[nH]c2=O)[C@H](O)[C@@H]1O | inactive | inactive | inactive | inactive | inactive | inactive | – | – | – | –
COCCCn1c(=N)c(C(=O)NCc2cccnc2)cc2c(=O)n3cccc(C)c3nc21 | inactive | inactive | inactive | – | inactive | inactive | – | – | – | inactive [at 12.7 µM]
CCC(COC)Oc1cc(NCc2ccccc2)c2ncn(C(C)C)c2c1 (stereo not given) | inactive | inactive | inactive | inactive | inactive | 7.94 µM (active) | – | – | – | –
C/C(CC(=O)Nc1ccc2ccccc2c1)=N\NC(=O)c1ccc(O)c(O)c1 | 53.6 µM (active) | inactive | inactive | inactive | inactive | inactive | – | – | – | –
COc1ccc(C2CC(c3ccccc3OC(C)=O)=NN2C(C)=O)cc1 (stereo not given) | inactive | inactive | inactive | inactive | inactive | inactive | – | – | – | –
C=CCOc1ccc(C2N3CC4(CC)CN2CC(CC)(C3)C4=O)cc1 (stereo not given) | inactive | inactive | – | inactive | – | – | 6.19% [at 17.1 µM, percent relative to cAMP agonist control] | -3.19% [at 30.8 µM] | 36.6% [at 30.8 µM] | –
Cc1[nH][nH]c(=O)c1C(c1ccc(-c2ccc(Cl)c(C(=O)O)c2)o1)c1c(C)[nH][nH]c1=O | inactive | inactive | – | inactive | – | 11.2 µM (active) | 10.1% [at 17.1 µM, percent relative to cAMP agonist control] | 34.9% [at 30.8 µM] | – | –
CCCSc1nc(C)cc(C)c1S(=O)(=O)c1ccccc1C | inactive | inactive | inactive | inactive | inactive | inactive | – | – | – | –
COc1nc(C)cc(C)c1S(=O)(=O)c1ccc(Cl)cc1 | inactive | inactive | – | inactive | – | – | 6.22% [at 17.1 µM, percent relative to cAMP agonist control] | -12.6% [at 30.8 µM] | 27.8% [at 30.8 µM] | –
COC(=O)/C(N=Nc1cccc(C(F)(F)F)c1)=C(\C)O | inactive | inactive | – | inactive | – | – | 10.2% [at 17.1 µM, percent relative to cAMP agonist control] | -9.14% [at 30.8 µM] | 22.5% [at 30.8 µM] | –

SMILES | Potency [1] | Potency [2] | Potency [3] | Potency [4] | Potency [5] | Potency [6] | activation [3] | activity change, negative = inhibition [5] | activation [6] | outcome [4]
CCN(CC)c1nc2ccccc2n(Cc2cccc(OC)c2)c1=O | inactive | inactive | inactive | inactive | inactive | inactive | – | – | – | –
Cc1ccc(OCCn2c(=O)n(C)c3ccccc32)cc1 | inactive | inactive | inactive | 67.5 µM (active) | inactive | inactive | – | – | – | –
Cc1cccc(C(=O)Nc2cc(S(=O)(=O)N3CCOCC3)ccc2N2CCCC2)c1 | inactive | inactive | inactive | inactive | inactive | inactive | – | – | – | –
CCOC(=O)C1CCCN(C(=O)C2(c3ccc(Cl)cc3)CCCC2)CC1 (stereo not given) | inactive | inactive | inactive | inactive | inactive | inactive | – | – | – | –
COC(=O)[C@@H](NC(=O)Nc1ccc2c(c1)OCCO2)C(C)C | inactive | inactive | inactive | inactive | inactive | inactive | – | – | – | –
Cc1[nH]n(-c2ncc(-c3ccccc3)s2)c(=O)c1C(c1ccc(Cl)cc1)C(C#N)C#N (stereo not given) | 22.4 µM (active) | inactive | – | inactive | – | – | -0.2% [at 17.1 µM, percent relative to cAMP agonist control] | -10.4% [at 30.8 µM] | 13% [at 30.8 µM] | –
C=C1CCN(C(Cc2ccccc2)C(=O)OC)S(=O)(=O)c2ccc(F)cc21 (stereo not given) | inactive | inactive | – | inactive | – | – | 11.5% [at 17.1 µM, percent relative to cAMP agonist control] | 2.02% [at 30.8 µM] | 14% [at 30.8 µM] | –
COc1ccc(C)cc1Cn1nnc2ccccc21 | inactive | inactive | inactive | inactive | inactive | inactive | – | – | – | –
CCc1ccccc1N(C)S(=O)(=O)c1ccc2[nH]cc(C(=O)N3CCc4ccccc43)c(=O)c2c1 | inactive | inactive | – | inactive | – | – | -2.56% [at 17.1 µM, percent relative to cAMP agonist control] | -6.13% [at 30.8 µM] | 15.8% [at 30.8 µM] | –
O=C(Nc1ccccc1C(=O)O)c1cccc(S(=O)(=O)Nc2ccc(Br)cc2)c1 | 75.7 µM (active) | inactive | inactive | 42.6 µM (active) | inactive | inactive | – | – | – | –
COc1ccc(NC(=O)N2CCN3CCCCC3C2)cc1OC (stereo not given) | inactive | inactive | inactive | inactive | inactive | inactive | – | – | – | –
Cc1nn(C(=O)c2ccco2)c(C)c1Sc1ccccc1 | inactive | inactive | inactive | 10.7 µM (active) | inactive | inactive | – | – | – | –
COc1ccccc1CCC(=O)Nc1cc(S(=O)(=O)N2CCCCC2)ccc1N1CCN(C)CC1 | inactive | inactive | inactive | inactive | inactive | 63.1 µM (active) | – | – | – | –
Cc1ccc(S(=O)(=O)NN2C(=O)/C(=C/c3cccnc3)SC2=S)cc1 | 42.6 µM (active) | inactive | inactive | inactive | inactive | inactive | – | – | – | –
Cc1nc(-[n+]2nc(-c3ccncc3)nn2-c2ccccc2)sc1C | 22.4 µM (active) | inactive | – | inactive | – | – | 5.19% [at 17.1 µM, percent relative to cAMP agonist control] | -23.3% [at 30.8 µM] | 2.91% [at 30.8 µM] | –
Cc1sc2ncnc(N3CCC(C(=O)Nc4ccccc4C(C)(C)C)CC3)c2c1C | inactive | inactive | inactive | inactive | inactive | inactive | – | – | – | –
COc1ccc(-n2c(SCC(=O)Nc3ccccc3OC)nc(O)cc2=O)cc1 | inactive | inactive | – | inactive | – | – | 4.67% [at 17.1 µM, percent relative to cAMP agonist control] | -3.75% [at 30.8 µM] | 2.02% [at 30.8 µM] | –
CCc1nnc(NC(=O)c2ccc(-c3cccc(C(F)(F)F)c3)o2)s1 | inactive | inactive | – | inactive | – | – | 4.04% [at 17.1 µM, percent relative to cAMP agonist control] | 7.54% [at 30.8 µM] | 26.6% [at 30.8 µM] | –
CC1CCC/C(=C\Nc2ccc(O)cc2)C1=O (stereo not given) | inactive | inactive | – | inactive | – | – | 6.29% [at 17.1 µM, percent relative to cAMP agonist control] | -12.6% [at 30.8 µM] | 3.58% [at 30.8 µM] | –
Cc1nc2c(C(=O)NCCc3ccc(Cl)cc3)c[nH]n2c(=O)c1Cc1ccccc1F | 84.9 µM (active) | inactive | inactive | inactive | inactive | inactive | – | – | – | –
